Assay results as given in PubChem BioAssay AID489043 (National Center for Advancing Translational Sciences (NCATS), 2010).
Records with an inconclusive call do not appear. Active and inactive are the calls of the source. Calls follow the shape of the dose curve; as a rule, active = well fitted activation curve with a large enough effect; inconclusive = small, poorly fitted or top-dose-only effect; inactive = flat fitted curve, though single readings scatter.

These molecules were tested against Relaxin receptor 2 (Homo sapiens) (UniProt Q8WXD0) (assay: qHTS Assay for Agonists of the Relaxin Receptor RXFP1: RXFP2 Hit Validation). Conditions: HEK293 RXFP2 cAMP TR-FRET, 30 min; series mostly up to 115 µM.
Relaxin receptor 2 (Homo sapiens), sequence (Q8WXD0 whole entry, looked up): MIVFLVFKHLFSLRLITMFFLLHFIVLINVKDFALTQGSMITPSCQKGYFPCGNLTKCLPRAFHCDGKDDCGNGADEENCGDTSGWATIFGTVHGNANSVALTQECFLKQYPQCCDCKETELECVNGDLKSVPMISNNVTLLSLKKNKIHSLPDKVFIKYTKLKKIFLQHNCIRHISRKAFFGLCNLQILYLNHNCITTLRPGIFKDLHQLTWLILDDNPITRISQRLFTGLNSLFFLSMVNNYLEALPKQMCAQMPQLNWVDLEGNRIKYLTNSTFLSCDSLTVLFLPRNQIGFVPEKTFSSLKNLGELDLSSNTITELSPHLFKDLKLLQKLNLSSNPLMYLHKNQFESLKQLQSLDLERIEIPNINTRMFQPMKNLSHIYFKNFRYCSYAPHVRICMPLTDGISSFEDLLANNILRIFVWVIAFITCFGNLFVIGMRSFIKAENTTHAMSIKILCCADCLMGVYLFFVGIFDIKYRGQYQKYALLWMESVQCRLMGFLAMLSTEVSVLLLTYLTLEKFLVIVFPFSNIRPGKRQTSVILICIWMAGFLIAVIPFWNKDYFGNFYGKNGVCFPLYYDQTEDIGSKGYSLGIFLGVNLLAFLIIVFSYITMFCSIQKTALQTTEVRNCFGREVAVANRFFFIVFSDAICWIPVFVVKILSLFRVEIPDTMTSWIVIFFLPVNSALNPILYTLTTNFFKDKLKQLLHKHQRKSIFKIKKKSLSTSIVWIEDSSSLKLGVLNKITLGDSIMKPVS
Outline: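 TR-FRET cAMP read-out in lysed HEK293 RXFP2 cells, normalized to buffer (basal) and 29 nM porcine relaxin (100%). Compounds 30 min, 37C, with Ro 20174 present. EC50 via standard Hill equation.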
Also: nearly all actives have a fitted effect of over 65% in size.
Potency is read from the fitted curve at half-maximal effect.

| SMILES | Potency |
| --- | --- |
| CCn1c(SCC(=O)Nc2ccc(NC(C)=O)cc2)nc2c1c(=O)n(C)c(=O)n2C | 27.5 µM (active) |
| O=C(O)CCSc1ccc2ccccc2n1 | 19.4 µM (active) |
| Cc1ccc(CN(C)C(=O)c2ccc3c(c2)NC(=O)CS3)o1 | inactive |
| O=C(O)c1ccc(CN2C(=O)c3ccc(C(=O)O)cc3C2=O)cc1 | inactive |
| O=C(Nc1cccc(C(F)(F)F)c1)c1ccccc1NC(=O)C1CCCCC1 | inactive |
| Cc1cc(C)nc(NS(=O)(=O)c2ccc(N3C(=O)c4ccccc4C3=O)cc2)n1 | 29.8 µM (active) |
| O=[N+]([O-])c1cc2c(c(CSc3nnc4ccccn34)c1)OCOC2 | 11 µM (active) |
| CC1(C)O[C@@H]2[C@H](O1)[C@@H](COS(=O)(=O)O)O[C@H]2n1cnc2c(N)ncnc21 | 6.15 µM (active) |
| Nc1ncnc2c1ncn2[C@@H]1O[C@H](COS(=O)(=O)O)[C@@H](O)[C@H]1O | 12.3 µM (active) |
| Cc1c(CCOC(=O)c2cc([N+](=O)[O-])ccc2Cl)sc[n+]1CCCCS(=O)(=O)[O-] | inactive |
| COC(=O)Cn1cnc2c(C#N)c3n(c2c1=O)CCCCC3 | 9.77 µM (active) |
| COc1ccc(S(=O)(=O)Nc2ccccn2)c(C)c1C | inactive |
| Cc1cc(C(=O)COC(=O)Cn2cnc3c2c(=O)n(C)c(=O)n3C)c(C)n1C | 15.5 µM (active) |
| Cc1ccccc1NC(=O)c1ccccc1NC(=O)c1ccco1 | inactive |
| CCOC(=O)c1sc(NC(=O)CCc2ccc(OC)cc2)nc1C | 17.3 µM (active) |
| CCc1ccc(-c2nc3ccc(Br)cc3c(C(=O)O)c2C)s1 | 4.35 µM (active) |
| CCN(CC)S(=O)(=O)c1ccc2c(c1)N(CC(=O)NCc1ccccn1)C(=O)CO2 | 34.6 µM (active) |

| SMILES | Potency |
| --- | --- |
| Cc1cc(NC(=O)c2ccccc2F)nc2c1c(=O)oc1ccccc12 | 15.4 µM (active) |
| C=CCOc1c(Cl)cc(CNc2ccc(N(C)C)cc2)cc1OC | inactive |
| Cc1ccc(C(=O)Nc2cccc(C(F)(F)F)c2)cc1NC(=O)c1cnnc2ccccc12 | inactive |
| O=C(Nc1ccccc1C(=O)NCc1ccco1)c1ccco1 | inactive |
| Cn1c(=O)c2c(ncn2CC(=O)N/N=C/c2cn[nH]c2-c2ccc(F)cc2)n(C)c1=O | 21.8 µM (active) |
| CCc1nn(CC(=O)NCCCN2CCOCC2)c(=O)c2cc3sccc3n12 | inactive |
| O=C(O)CNC(=O)c1ccccc1NC(=O)c1ccco1 | inactive |
| CCc1cc2cc3c(cc2nc1SCC(=O)Nc1nccs1)OCO3 | 21.8 µM (active) |
| S=c1nc[nH]c2c1[nH]c1ccccc12 | 6.9 µM (active) |
| CCN(CC)S(=O)(=O)c1ccc(C)c(NC(=O)Cn2cnc3cc([N+](=O)[O-])ccc3c2=O)c1 | 30.9 µM (active) |
| O=C(Nc1ccccc1C(=O)Nc1ccc(F)cc1)c1ccco1 | inactive |
| Cn1c(=O)c2sccc2n2c(CCCC(=O)NCc3ccco3)nnc12 | 34.6 µM (active) |
| COc1ccc(CC(=O)N/N=C/c2cccnc2)cc1OC | inactive |
| CN1C(=O)c2ccc(C(=O)Nc3ccc(Br)cn3)cc2C1=O | 21.8 µM (active) |
| CC1CCCCN1C(=O)c1ccccc1NC(=O)c1ccco1 (stereo not drawn) | inactive |
| CC(C)c1ccccc1NC(=O)c1ccccc1NC(=O)C1CCCCC1 | inactive |
